Test results: PubChem BioAssay AID588474 (The Scripps Research Institute Molecular Screening Center, 2011)
Activity calls are given as the source filed them.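 The calls were made as follows: active = inhibition of at least 75% in the gel-based probe competition assay; inactive = inhibition below 75%.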

Target: Platelet-activating factor acetylhydrolase (Mus musculus) (UniProt Q60963)
Experiment: recombinant plasma PAF acetylhydrolase inhibition – biochemical, gel-based competitive ABPP, fluorescence, orthogonal assay, late-stage follow-up (AID 588474)
Conditions: recombinant mouse pPAFAH, FP-Rh fluorescence, at 5 µM, hits give high values

Chain of Platelet-activating factor acetylhydrolase (Mus musculus) (Q60963 whole entry, looked up): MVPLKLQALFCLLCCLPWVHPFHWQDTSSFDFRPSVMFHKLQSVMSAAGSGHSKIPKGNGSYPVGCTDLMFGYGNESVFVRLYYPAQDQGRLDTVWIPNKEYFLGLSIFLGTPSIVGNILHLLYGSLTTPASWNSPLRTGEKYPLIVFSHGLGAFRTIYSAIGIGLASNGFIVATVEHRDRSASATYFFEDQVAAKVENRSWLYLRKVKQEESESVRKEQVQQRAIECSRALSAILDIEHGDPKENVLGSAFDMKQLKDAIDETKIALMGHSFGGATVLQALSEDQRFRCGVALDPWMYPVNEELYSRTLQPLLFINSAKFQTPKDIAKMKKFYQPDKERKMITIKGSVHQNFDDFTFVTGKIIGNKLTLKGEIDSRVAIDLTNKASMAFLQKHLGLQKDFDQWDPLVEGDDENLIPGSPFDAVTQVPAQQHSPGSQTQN

inhibition, active:
O=C(Oc1ccc(Oc2ccccc2)cc1)N1CCC(O)CC1 82%, O=C(CCCSc1ccc(Cl)cc1)Nc1cc(S(=O)(=O)N2CCOCC2)ccc1O 75%, CCCCOC(=O)c1ccc(OC(=O)N2CCOCC2)cc1 93%, O=C(/C=C/c1cccs1)c1cc(Br)ccc1OC(=O)N1CCOCC1 91%

inhibition, inactive:
Cc1ccc(-n2c(C)cc(/C=C(\C#N)C(=O)NCC3CCCO3)c2C)cc1 (configuration not stated) 23%, O=C(N/C=C/c1ccco1)OCc1ccccc1 -3%, Cc1ccc(NS(=O)(=O)c2ccc3c(c2)oc(=O)n3C)cc1F 53%, O=C(c1ccccc1)c1ccc(OC(=O)N2CCOCC2)cc1 55%, CCn1c(NC(=O)c2cccc(Cn3cc(Cl)cn3)c2)nc2ccccc21 0%, COc1cccc(CNC(=O)CCC2CCCN(Cc3cc(Cl)ccc3O)C2)c1 (configuration not stated) 24%, CC(=O)Nc1ccc(NC(=O)CCn2c(=O)oc3ccccc32)cc1 30%, CCOC(=O)NC(=O)CSc1nc(-c2ccc(C)c(C)c2)cn1-c1ccccc1 56%, CCOC(=O)N1CCN(C(=O)CCN2C(=O)COc3ccc(C)cc32)CC1 22%, O=C(Oc1cccc(Oc2ccccc2)c1)N1CCOCC1 18%, Cc1cc(C(=O)CSc2nc(N)cc(=O)[nH]2)c(C)n1CCc1ccc(Cl)cc1 6%, CCOC(=O)N1CCN(C(=O)c2ccc3c(=O)n4c(nc3c2)CCCCC4)CC1 8%, CCOC(=O)N1CCN(C(=O)c2cccc(S(=O)(=O)Nc3ccc(Br)cc3)c2)CC1 7%
